# Assay results taken from PubChem BioAssay AID1259417 (TB Discovery Research, Infectious Disease Research Institute, 2018).
# Hit rate of the full screen: of about 1,100 compounds, about 760 (69%) were called active. No rule for the calls is given here. So high a share suggests a set chosen from earlier hits. The list shows a part of the results.
# Experiment: M. tuberculosis growth inhibition, HTS (AID 1259417);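 also: bacteria grown with compound for 5 days at 37 °C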
# Details: stronger effect = higher value, concentration not given here
# [1] = M. tuberculosis DsRed fluorescence growth inhibition
# [2] = M. tuberculosis growth inhibition
Structure (SMILES),inhibition [1],inhibition [2]
C=CCOC(=O)COc1ccc2cc(-c3ccc(Cl)cc3)c(=O)oc2c1,98.9% (active),99.5%
Cc1ccc(-c2nnc(NC(=O)c3ccc(Cl)s3)o2)c(C)c1,86.1% (active),75.4%
O=C(c1cccc([N+](=O)[O-])c1)N1N=C(c2ccc(Br)cc2)CC1(O)C(F)(F)F (stereo unspecified),5.59% (inactive),21%
O=c1cc(-c2c(F)c(F)c(F)c(F)c2F)oc2ccccc12,99.2% (active),96.4%
COc1ccc(CCNC(=O)c2ccc(C#CC(C)(C)O)s2)cc1,92.7% (active),80.8%
CC(C)(C)c1ccc(Cn2cnc([N+](=O)[O-])n2)cc1,98.3% (active),96.6%
C=CCSc1nnc(-c2ccc([N+](=O)[O-])cc2)o1,99.2% (active),99.1%
CSc1cccc(-c2nnc(NC(=O)c3ccc([N+](=O)[O-])s3)o2)c1,13% (active),56.8%
C=CCOC(=O)COc1ccc2cc(-c3ccc(OC)cc3)c(=O)oc2c1,97.2% (active),98.4%
CCOC(=O)C(C)Oc1ccc2c(-c3ccc(OC)cc3)cc(=O)oc2c1 (stereo unspecified),56.3% (active),89%
Cc1cccc(-n2nc([N+](=O)[O-])c(=NCCC3=CCCCC3)n2O)c1,101% (active),54.8%
CC(C)(C)c1ccc(OCCN2C(=O)C(=O)c3cc(Br)ccc32)cc1,-0.55% (inactive),-12%
FC(F)(F)c1cccc(-n2cc(-c3ccccc3)c3c(NCc4cccnc4)ncnc32)c1,4.11% (inactive),-14%
COc1ccc(Cc2nnc(SCC(=O)NCCc3ccccc3)o2)cc1,98% (active),96.2%
CC1=NN(C(=O)c2cccc(Cl)c2)C(O)(c2ccc(Cl)cc2)C1 (stereo unspecified),13.7% (active),42.4%
COc1cc2c(cc1NC(=O)Nc1ccc(Cl)cc1)oc1ccccc12,0.315% (inactive),-15.8%
CCOC(=O)c1cc(CC)sc1NC(=O)c1cc2ccccc2oc1=O,23.7% (active),60.6%
CC(C)C(=O)Nc1nnc(-c2ccc(Br)cc2)o1,23.4% (active),38.6%
Cc1cc(C)n(-c2nc(NC(C)C)nc(NC(C)C)n2)n1,43.1% (active),41.4%
CCCOc1ccccc1NC(=O)Nc1ccc(Cl)c(Cl)c1,0.884% (inactive),-14.7%
CCc1c(C)sc(NC(=O)c2c(F)c(F)c(F)c(F)c2F)c1C(=O)OC(C)C,98.2% (active),95.8%
COc1ccc(CC2SC(=NN=Cc3ccccc3O)NC2=O)cc1 (stereo unspecified),98.1% (active),97.1%

Structure (SMILES),inhibition [1],inhibition [2]
COC(=O)c1c(-c2ccccc2)csc1NC(=O)c1cc(OC)cc(OC)c1,4.19% (inactive),-6.55%
CCOC(=O)CSc1nnc(-c2cc(OC)c(OC)c(OC)c2)o1,85.2% (active),90.4%
CCc1ccc(-c2ccc(SCC(N)=O)nn2)cc1,20% (active),41%
CCOc1cccc(C(=O)Nc2sc3c(c2C(N)=O)CCC3)c1,-0.558% (inactive),-34.5%
O=C(CC12CC3CC(CC(C3)C1)C2)Nc1cccc(Cl)c1,64.1% (active),34.5%
Cc1ccc(-c2nnc(NC(=O)CCOc3ccccc3)o2)c(C)c1,61.8% (active),78.2%
N=c1sc(/C=C2\C=Nc3ccccc32)c(O)n1-c1nccs1,97.2% (active),94.9%
CCOC(=O)c1c(NC(=O)c2c(F)c(F)c(F)c(F)c2F)sc2c1CCCCC2,97.9% (active),96.2%
O=C(NC12CC3CC(CC(C3)C1)C2)N1CCN(c2cccc(C(F)(F)F)c2)CC1,100% (active),94.4%
CCOC(=O)COc1ccc2c(C)c(-c3ccc(OC)c(OC)c3)c(=O)oc2c1,10.3% (active),36.5%
CC1=NN(C(=S)Cc2ccccc2)C(C)(O)C1 (stereo unspecified),5.87% (inactive),14.6%
CC1CCN(CCNC(=S)Nc2ccc(F)cc2)CC1,0.916% (inactive),-24%
O=C(COc1ccc(Cl)cc1)Nc1ccc(Cc2ccncc2)cc1,-0.257% (inactive),-2.75%
Cc1ccc(-c2nnc(NC(=O)c3ccc([N+](=O)[O-])o3)o2)c(C)c1,97.8% (active),98.1%
CCOC(=O)COc1ccc(OCc2ccccc2)cc1,1.21% (inactive),-7.23%
CCOC(=O)COc1ccc(C=C2Oc3cc(OC)ccc3C2=O)cc1,60.8% (active),79.9%
COc1ccc(NC(=O)CC23CC4CC(CC(C4)C2)C3)cc1[N+](=O)[O-],71% (active),49.1%
Clc1ccc(Nc2nc(-c3ccccn3)cs2)nc1,101% (active),101%
NC1CCN(c2nc3c(cc2F)c(=O)c(C(=O)O)cn3-c2ccc(F)cc2F)C1 (stereo unspecified),98.3% (active),98.4%
CC(C)C(=O)N1CCN(c2ccc(NC(=O)c3ccc([N+](=O)[O-])o3)cc2)CC1,99.1% (active),100%
COc1cc(OC)c(-c2nn3c(C4CCCCC4)nnc3s2)cc1OC,3% (inactive),4.48%
Brc1ccc(-c2nn(-c3ccccc3)cc2CNCc2ccccc2)cc1,23.1% (active),39.4%

Structure (SMILES),inhibition [1],inhibition [2]
COc1ccccc1C1=Nc2cccc3cccc(c23)N1,45.9% (active),45.8%
CC(C)(C)C(=O)Nc1nnc(-c2ccc(Br)cc2)o1,90.8% (active),84.1%
COc1ccc(OCC(=O)Nc2cccc(Cl)c2)cc1,6.16% (inactive),-19%
CCCCn1c(O)c(/C=C2\C=CC=N2)c(=O)[nH]c1=O,58.2% (active),89.6%
O=C1N(c2ccc3c(c2)OCCO3)C(c2ccccc2)C1(F)F (stereo unspecified),36.5% (active),75.8%
CC(=O)Oc1cccc2ccc(C=Cc3cccc(Br)c3)nc12,87.4% (active),84%
COc1ccc(CCNc2nc(-c3ccccn3)cs2)cc1OC,89.5% (active),78%
CCCCn1c(=O)c(C(=O)Nc2nnc(C(C)C)s2)c(O)c2ccccc21,76.9% (active),72.9%
Cc1ccc(-c2nnc(NC(=O)c3nc4ccccc4s3)o2)c(C)c1,21.8% (active),89.7%
CCOC(=O)c1ccc(NC(=O)c2ccc(C)s2)cc1,91.5% (active),65.1%
COC(=O)c1c2c(n3ccc(C)cc13)C(=O)c1ccccc1C2=O,99.2% (active),98.8%
Cc1cc(NC(=O)CSc2nnnn2-c2ccccc2C)no1,56.3% (active),88.3%
O=[n+]1c2ccccc2n([O-])c2ccccc21,98.3% (active),98.8%
O=C(CSc1ccc(Br)cc1)Nc1ccccc1F,1.79% (active),46.4%
CCOC(=O)N1CCN(CCC(=O)c2ccc(Cl)cc2)CC1,25.5% (active),58.7%
Cc1ccc(C(=O)Nc2ccc([N+](=O)[O-])cc2)s1,98.3% (active),94.8%
CO[C@H]1C=CO[C@@]2(C)Oc3c(C)c(O)c4c(O)c(c5c(c4c3C2=O)=NC2(CCN(CC(C)C)CC2)N=5)NC(=O)C(C)=CC=C[C@H](C)[C@H](O)[C@@H](C)[C@@H](O)[C@@H](C)[C@H](OC(C)=O)[C@@H]1C,100% (active),101%
O=C(Nc1nnc(-c2ccc3c(c2)CCCC3)o1)c1ccc(Cl)s1,95.5% (active),90.6%
O=C(Nc1ccc(F)c(Cl)c1)C12CC3CCC(CC(C3)C1)C2,100% (active),97.2%
O=C(Nc1nnc(-c2ccc(Cl)cc2)o1)c1ccccc1Br,12.4% (active),44.2%
Cc1coc2c1C(=O)C(=O)c1c-2ccc2c1CCCC2(C)C,96.6% (active),98.4%
COC(=O)COc1ccc(NC(=O)c2ccccc2F)cc1,77.8% (active),78.9%

Structure (SMILES),inhibition [1],inhibition [2]
CC1=Nc2c(ccc3cccnc23)C1(C)C,8.5% (active),35.9%
CCOC(=O)CSc1nc(N)c(C#N)c(-c2cccs2)c1C#N,-3.66% (inactive),10.2%
CCOC(=O)Cn1cc(C#N)c2cccc(CC)c21,14.1% (active),56.3%
O=C(Nc1nnc(-c2ccc3c(c2)CCCC3)o1)c1ccccc1F,49% (active),79.6%
COC(=O)C(CC(C)C)NC(=O)/C=C/c1ccccc1Cl (stereo unspecified),11.6% (inactive),28.6%
CC(C)(C)c1ccc(C(=O)Nc2ccc(S(=O)(=O)Nc3nccs3)cc2)cc1Br,1.5% (inactive),-12.7%
CSc1nsc(SCC(=O)N2CCN(c3ccccc3)CC2)n1,98.3% (active),98.7%
COc1ccc(C(C)(C)C)cc1NC(=S)Nc1ccc(Cl)c(Cl)c1,0.0351% (inactive),-14.6%
CCOc1ccccc1NC(=O)CSc1nc2ccc(NC(=O)c3ccccc3Cl)cc2s1,-3.22% (inactive),-11.8%
CCOC(=O)c1c(CSc2ccccc2)n(-c2ccccc2)c2ccc(O)c(CN(C)C)c12,92.7% (active),91.9%
COc1cccc(OCCNC(=O)c2cc([N+](=O)[O-])cc([N+](=O)[O-])c2)c1,98.1% (active),95.3%
COc1ccc(N2C(=O)C(F)(F)C2c2ccccc2F)cc1 (stereo unspecified),33.6% (active),75.8%
C=CCc1cc(C)ccc1OCCCn1ccnc1,92.4% (active),97.1%
O=C(Nc1nnc(-c2ccc(F)cc2)o1)c1ccco1,26% (inactive),16.6%
CN(C)c1ccc(CNC23CC4CC(CC(C4)C2)C3)cc1,98.9% (active),95.5%
NC(=O)c1c(NC(=O)c2c(F)c(F)c(F)c(F)c2F)sc2c1CCCCCC2,43.3% (active),78.9%
CCOC(=O)c1c(-c2ccc(C)o2)csc1NC(=S)NC(=O)N(C)C,2.65% (inactive),-1.32%
O=C(Oc1cccc2cccnc12)c1ccc(S(=O)(=O)N2CCCCC2)cc1,99.4% (active),100%
CC1(C)C=Cc2c(nc3ccccc3c2NCc2ccccc2)C1,16.7% (active),35.8%
CCOC(=O)C(C)Sc1ncnc2c1nnn2Cc1ccc(F)cc1 (stereo unspecified),2.2% (inactive),19%
N#Cc1c(SCC(N)=O)nsc1SCc1ccccc1Cl,20.8% (active),61.7%
CSc1ncc(C(=O)NCc2ccco2)cn1,35.2% (active),25.2%
